Screening results from PubChem.
SMN2 splice up: SMN2 splice variant enhancement; HEK293 SMN2-luciferase splicing reporter, luminescence, 30-36 h; Potency, µM (doses to about 46.1 µM), for inactives: at the highest dose activity change, positive = activation, hits mostly activators; 2.8% of 210,000 active; AID 1458; also: % of control where 0% means no effect; nearly all actives have a fitted effect of over 55% in size
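HEK293 cells carry an SMN2 […]–luciferase reporter in which exon 7 inclusion puts luciferase in frame. Cells were plated 10-12 h before compound addition, then incubated 30-36 h at 37C. ONE-Glo luminescence was read; sodium butyrate at 4.5 mM final served as control.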
FLuc counter: inhibits or activates purified firefly luciferase, miR-21 counter-screen; P08659; purified FLuc, Km substrates, luminescence inhibition; Potency, µM (doses to about 57.5 µM), without a hit: top-dose activity change, negative = inhibition, actives largely listed as inhibitors; 6.9% of 360,000 active; AID 588342;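 also: plate controls were vehicle for no effect and reference inhibitor for full effect; nearly all actives have a fitted effect of over 55% in size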
Target sequence (P08659 whole entry, looked up): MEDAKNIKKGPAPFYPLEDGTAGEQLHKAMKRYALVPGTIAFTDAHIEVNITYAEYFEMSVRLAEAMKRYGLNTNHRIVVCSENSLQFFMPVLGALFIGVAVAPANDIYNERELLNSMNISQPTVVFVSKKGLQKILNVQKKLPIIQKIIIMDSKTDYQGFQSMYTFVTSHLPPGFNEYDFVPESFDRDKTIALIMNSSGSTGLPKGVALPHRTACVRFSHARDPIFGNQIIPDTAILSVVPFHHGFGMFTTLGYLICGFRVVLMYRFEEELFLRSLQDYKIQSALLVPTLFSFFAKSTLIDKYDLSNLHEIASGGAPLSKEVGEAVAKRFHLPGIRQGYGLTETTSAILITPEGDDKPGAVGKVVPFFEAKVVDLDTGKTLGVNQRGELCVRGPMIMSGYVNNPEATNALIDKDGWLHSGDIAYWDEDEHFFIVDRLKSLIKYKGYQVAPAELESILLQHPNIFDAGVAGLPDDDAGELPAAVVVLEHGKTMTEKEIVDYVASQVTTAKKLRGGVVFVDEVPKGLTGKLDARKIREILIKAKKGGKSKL
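Purified P. pyralis luciferase, 10 nM final, with Km-level 10 uM D-luciferin and 10 uM ATP in 50 mM Tris acetate pH 7.5, 10 mM Mg acetate, 0.01% Tween-20, 0.05% BSA; 6-point qHTS titration about 60 µM downward; luminescence read.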
Rab9 promoter act: Rab9 promoter activation | Huh7 Rab9 promoter-luciferase reporter, luminescence, 24 h | Potency, µM (titrated, usually from 9.22 µM), without a hit: at the top dose activation, negative = inhibition, most hits filed as activators | AID 485297 | 2.8% of 320,000 active; also: % of control where 0% means no effect; nearly all actives have a fitted effect of over 60% in size
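Huh7 reporter line, Rab9 promoter upstream of luciferase. Compound exposure 24 h at 37 °C in reduced-serum medium with 10% FBS. Read-out: luminescence.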
KinaseGlo FLuc: Kinase-Glo luciferase inhibition (counter-screen); Q27757; 0.28% of 200,000 active; Kinase-Glo luciferase, ATP luminescence, 8 min; Potency, µM (highest dose often 38.3 µM), for inactives: at the highest dose activity change, negative = inhibition, actives largely listed as inhibitors; also: % is scaled to controls: 0 for no effect and ±100 for the full control effect; nearly all actives have a fitted effect of over 60% in size
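Kinase-Glo luciferase light output from ATP and luciferin was measured with 10 uM ATP, within the enzyme's linear range. Buffer: 50 mM imidazole pH 7.2, 50 mM KCl, 7 mM MgCl2, 0.01% Tween 20, 0.05% BSA; luminescence read after 8 min at ambient temperature.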
ELG1 genotox: induces genotoxicity in HEK293T cells with luciferase-tagged ELG1. HEK293T ELG1-luciferase reporter, luminescence, 16 h. Potency, µM (highest dose often 46 µM), for the others: at the highest dose activity change, positive = activation, most hits filed as activators. 1.3% of 330,000 active. AID 504466; also: % of control where 0% means no effect; nearly all actives have a fitted effect of over 60% in size
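Screening used a luciferase reporter fused to human ELG1 in HEK293T cells. Luminescence was read on a CCD plate imager after 16 hr exposure and 30 min ONE-Glo incubation.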
NPC1 prom act: NPC1 promoter activation; Huh7 NPC1 promoter luciferase reporter, 24 h; Potency, µM (titrated, usually from 9.22 µM), without a hit: at the highest dose activation, most hits filed as activators; 2.4% of 320,000 active; AID 485313; also: % of control where 0% means no effect; nearly all actives have a fitted effect of over 60% in size
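Readout is luciferase luminescence, reflecting NPC1 promoter activation in stably transfected Huh7 cells after 24 h compound exposure at 37 °C in reduced-serum medium with 10% FBS.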
* = called active by the depositor; ? = inconclusive; / = not tested or not shown; [ ] = remark or other dose. Only some compounds are listed: those with a hit (about 7.3% of all), similar ones and a draw of the others. Calls follow the shape of the dose curve; as a rule, active = well fitted curve in the direction sought with a large enough effect; inconclusive = small, poorly fitted or top-dose-only effect, or another doubt; inactive = no such curve, though single readings can be large; an effect the other way counts as inactive or inconclusive. Potency is read from the fitted curve at half-maximal effect.

SMILES	SMN2 splice up	FLuc counter	Rab9 promoter act	KinaseGlo FLuc	ELG1 genotox	NPC1 prom act
O=C(CSc1nnc2ccccn12)c1ccc(Cl)cc1	-8.4%	?	3.55µM*	-1.9%	?	22.6%
CCCCCCCC(=O)N1CCN(c2cc3c(cc2F)c(=O)c(C(=O)O)cn3CC)CC1	/	?	-1.9%	/	1.7%	0.3%
O=C(NNC(=O)c1ccc(NC(=O)c2ccccc2)cc1)c1ccc(F)cc1	/	0.5%	7.7%	/	18.3µM*	0.6%
O=C(COc1ccccc1)Nc1nnc(-c2ccccc2)o1	-0.9%	0.0%	2.6%	-1.5%	-0.4%	0.6%
Cc1onc(-c2c(F)cccc2Cl)c1C(=O)OCc1nnc(-c2ccccc2)o1	/	/	1.5%	/	-2.3%	0.2%
O=C(C1CCC(CNc2c(N3CCCC3)c(=O)c2=O)CC1)N1CCc2ccccc21 (stereo not drawn)	/	2.8%	-3.7%	/	2.5%	-7.3%
O=C(Nc1ccccc1)OCCNC(=O)c1cccc(Cl)c1	-20.7%	21.3µM*	-3.1%	2.1%	15.0%	6.4%
Cc1ccc(-c2nn(-c3ccccc3)cc2CN(C)C(=O)CCC(=O)O)cc1C	5.3%	19µM*	-2.5%	-0.9%	11.9%	-1.8%
O=C(Nc1nnc(SCc2ccc(F)cc2)s1)C1=COCCO1	/	-16.7%	18.5%	/	1.5%	12.8%
CCOc1ccc(Nc2nc(-c3sc(N)nc3C)cs2)cc1	/	15.1µM*	26.0%	/	9.8%	?
COc1ccc(NS(=O)(=O)c2cc(OCC(N)=O)c(C)cc2Cl)cc1	-10.7%	2.5%	0.7%	-1.1%	-2.5%	-1.6%
CC1CC1c1ccc(/C=C(\C#N)C(=O)Nc2ccc(Cl)cc2)o1 (stereo not drawn)	8.91µM*	4.78µM*	3.55µM*	-4.0%	?	3.55µM*
COc1ccc(N/C=C\C(=O)c2ccc3c(c2)OCO3)cc1	?	0.269µM*	3.55µM*	?	?	1.78µM*
COc1cc2c(cc1NC(=O)COc1ccc(Br)c(C)c1)oc1ccccc12	-8.6%	-0.2%	/	/	/	/
COc1ccc(C(=O)NCC(=O)OCc2csc(-c3ccccc3)n2)cc1	-15.7%	16.9µM*	0.0%	-2.6%	5.0%	0.8%
COc1ccc(C)cc1N=Nc1ccc(O)c2ncccc12	-97.1%	-15.5%	-25.3%	-5.4%	14.1%	-20.3%
CC1=NC(=O)C(N=Nc2ccccc2)N1c1ccccc1 (stereo not drawn)	15.8µM*	?	3.55µM*	2.5%	?	11.9%
CN1CCN(C2=C(Cl)C(=O)N(c3ccc(Cl)c(Cl)c3)C2=O)CC1	-20.1%	-10.1%	14.3%	0.9%	0.4%	-0.7%
Cn1c(N)c(C(=O)COC(=O)C2CC(=O)N(Cc3ccccc3)C2)c(=O)n(C)c1=O (stereo not drawn)	6.3%	-6.7%	-1.6%	-1.1%	-2.5%	-1.8%
N=C1S/C(=C\c2ccc(-c3cccc(Cl)c3)o2)C(=O)N1c1nccs1	-57.2%	-6.0%	-5.0%	0.5%	14.4%	-14.2%
COCCNc1ccc(-c2nc(-c3ccco3)no2)cc1[N+](=O)[O-]	/	-14.6%	/	/	/	/
CCOC(=O)C(CCCCCCP(=O)(c1ccccc1)c1ccccc1)NC(C)=O (stereo not drawn)	/	-0.6%	-6.0%	/	-3.0%	-7.4%
CCCCOC(=O)c1ccc(NC(=S)NC(=O)c2ccco2)cc1	/	-2.5%	5.2%	/	-0.7%	-2.8%
O=C(CSc1nnc(-c2ccccn2)o1)Nc1ccccc1Cl	/	0.1%	0.562µM*	/	?	?
Cc1nn(CC(=O)Nc2ccc3c(c2)nc2n3CCN(C3CCCCC3)C2)c(=O)c2ccccc12	/	21.3µM*	-1.9%	-0.1%	0.7%	9.5%
SMILES	SMN2 splice up	FLuc counter	Rab9 promoter act	KinaseGlo FLuc	ELG1 genotox	NPC1 prom act
O=C(NNC(=O)c1ccc(NC(=O)c2ccccc2)cc1)Nc1ccccc1	-0.5%	-12.5%	-3.8%	-3.8%	17.8%	-0.6%
CCOC(=O)COc1ccccc1/C=N\NC(=O)c1cc2c(ccc3ccccc32)o1	/	23.9µM*	0.1%	/	-0.6%	-4.1%
CCc1ccc(OCC(=O)Nc2ccc(-c3nc4ccccc4o3)c(O)c2)cc1	?	9.5%	3.55µM*	-5.0%	?	2µM*
COc1ccc(OC)c(/C=C2\SC(N3CCCC(C)C3)=NC2=O)c1 (stereo not drawn)	/	?	-3.0%	/	0.9%	5.7%
C=C(C)COc1ccc(-c2nc(N)nc(C(F)(F)F)c2-c2ccc(OC)cc2)c(O)c1	/	-1.0%	-2.3%	/	-4.0%	-4.3%
O=C(Nc1cc(C(=O)Nc2ccccc2C(=O)O)cc(C(=O)Nc2ccccc2C(=O)O)c1)c1ccccc1	/	3.4%	-3.1%	/	23.0%	0.0%
CN(C)C1(CNC(=O)COc2ccc(C(C)(C)C)cc2)CCCCC1	/	1.0%	/	/	/	/
O=C(Nc1ccccc1C(=O)O)c1cccc(NC(=O)c2ccccc2Br)c1	/	23.9µM*	-4.7%	/	-3.1%	-0.1%
Cc1ccc(OCCn2cc(C(=O)C3CCCCC3)c3ccccc32)cc1	?	-3.0%	/	/	/	/
Cc1ccccc1OCC(=O)Nc1cccc(S(=O)(=O)NC2=NCCC2)c1	/	2.13µM*	15.7%	/	8.6%	12.6%
CC(C)OCCOc1ccc2oc(-c3ccco3)cc(=O)c2c1	/	23.9µM*	?	/	8.0%	?
CC1CCCCN1C(=O)c1cc(-c2ccc3c(c2)OCO3)on1 (stereo not drawn)	/	3.79µM*	0.891µM*	/	11.6µM*	0.631µM*
COC(=O)c1cccc(NC(=S)NCc2ccc(F)cc2)c1	7.08µM*	3.8%	-6.0%	-2.1%	-3.7%	10.1%
Cc1ccc(-c2nnc(SCC(=O)Nc3ccccc3F)o2)cc1	-64.9%	?	?	-1.7%	0.164µM*	?
Nc1nonc1-c1nc2ccccc2n1Cc1ccccc1	23.4%	-3.1%	-1.4%	-3.7%	10.5%	-7.2%
O=Cc1c(-c2ccccc2)cc2oc3ccccc3cc1-2	/	0.757µM*	3.55µM*	/	3.66µM*	25.8%
COCCNC(=O)C(=O)Nc1ccc(Cl)cc1C	11.5%	-1.9%	16.2%	1.8%	?	4.9%
O=C1Nc2cc(Cl)c(Cl)cc2N(O)N1c1ccccc1	-2.0%	-16.4%	-4.0%	8.1%	1.9%	-1.5%
Cn1c(=O)cc(OCC(=O)NC2CCCCC2)c2ccccc21	10.8%	3.1%	-1.7%	-1.2%	5.3%	-5.2%
Cc1c(NC(=O)c2cc(-c3ccccc3)nc3ccccc23)c(=O)n(-c2ccccc2)n1C	/	/	/	/	-4.1%	/
